Reference: PubChem BioAssay (NCI)
Compounds without any hit were thinned out: in the full panel of roughly 83,000, 20% have a hit.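 How to read the values: 0–100, growth inhibition (40 = 60% inhibited); 0, no net growth; -100 to 0, cell death (-40 = 40% of starting cells died; -100 = all dead).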 Values without a mark were called inactive. Calls of active or inactive are those of the source. The calls were made as follows: active = growth percent below 10; inactive = the rest.

Key:
Assay in all cases: NCI-60 one-dose screen, 48 h (100 = growth as untreated, 0 = no growth, -100 = all killed)
Details in all cases: 10 µM unless noted
SR leukemia = system: SR leukemia
RPMI-8226 leukemia = system: RPMI-8226 leukemia
OVCAR-8 ovarian = system: OVCAR-8 ovarian
OVCAR-5 ovarian = system: OVCAR-5 ovarian
OVCAR-4 ovarian = system: OVCAR-4 ovarian
SK-OV-3 ovarian = system: SK-OV-3 ovarian
HS 578T breast = system: HS 578T breast
NCI/ADR-RES ovarian = system: NCI/ADR-RES ovarian
OVCAR-3 ovarian = system: OVCAR-3 ovarian
IGROV1 ovarian = system: IGROV1 ovarian

SMILES | growth (SR leukemia) | growth (RPMI-8226 leukemia) | growth (OVCAR-8 ovarian) | growth (OVCAR-5 ovarian) | growth (OVCAR-4 ovarian) | growth (SK-OV-3 ovarian) | growth (HS 578T breast) | growth (NCI/ADR-RES ovarian) | growth (OVCAR-3 ovarian) | growth (IGROV1 ovarian)
Cc1cccc2c3c(sc12)C(c1ccc(F)cc1)C(C#N)=C(/N=C/c1ccc(Cl)cc1)O3 (stereo not drawn) | 10.5% | 19.7% | -3.92% (active) | 23.5% | 70% | 34.8% | 1.34% (active) | 2.96% (active) |  | 
Fc1ccc(-c2cc3nc(C(Cl)Cl)nc(-c4ccco4)n3n2)cc1 | 64.8% | -31.5% (active) | 10.4% | -13.7% (active) | 17.7% | 18.8% | -6.45% (active) | -18.9% (active) | -46.9% (active) | 
CCn1c(SCC(=O)Nc2cccc(C(=O)/C=C/c3ccccc3Cl)c2)nc2ccccc2c1=O | 52.2% | 6.75% (active) | 98.9% | 97.7% | 86% | 106% | 92.2% | 93.4% | 69.1% | 
C#C[C@]1(O)CC[C@H]2[C@@H]3CC=C4c5sc(-c6ccc(C)cc6)nc5CC[C@]4(C)[C@H]3CC[C@@]21C | 0.0897% (active) | -27.4% (active) | 58.4% | 93.5% | 65.3% | -7.23% (active) | -26.9% (active) |  | 62% | 
O=S(=O)(NC1c2ccccc2C[C@H]1O)c1ccc(Cl)cc1Cl (stereo partly drawn) | 87.2% | 107% | 98.4% | 102% | 97.4% | 97.3% | 93.7% | 99.5% |  | 
COc1ccccc1-n1cc(C#N)c(N)c1C(=O)c1ccc(Cl)cc1 | 23.5% | 88.3% | 96.7% | 109% | 98.2% | 101% | 74.6% | 41.1% | 63.7% | 
COc1cc(/C=C2\C(=O)Nc3cc(Cl)ccc32)ccc1OCc1ccc(F)cc1 | 97.5% | 113% | 98.7% | 98.6% | 83.2% | 97.2% | 91.7% | 101% | 102% | 
Cn1ccnc1C(=O)/C=C/c1ccc(NC(=O)c2c(F)c(F)c(F)c(F)c2F)cc1 | 70.2% | 80.6% | 102% | 111% | 106% | 129% | 112% | 108% |  | 98.9%
C=CCOc1cccc(/C=C2\SC(=S)N(C3CC(=O)N(c4ccc(Br)cc4)C3=O)C2=O)c1 (stereo not drawn) | 93.7% | 96.4% | 99.9% | 108% | 109% | 88% | 106% | 99.9% | 108% | 
CN1c2ccccc2Sc2cc(C=C(C#N)C#N)ccc21 | 105% | 103% | 94.4% | 38% | 105% |  | 89.3% | 89.7% | 106% | 75.6%
COc1cc2c(cc1OC)C(Sc1ccc(F)cc1)c1c(nc(N)c(C#N)c1N)O2 (stereo not drawn) | 0.989% (active) | -28% (active) | -15% (active) | -88.2% (active) | -66.1% (active) | -21.6% (active) | -4.38% (active) | -46.4% (active) | -58.9% (active) | 
COc1cc(-c2nc(SCCC(C)C)nc(NNC(=O)c3ccncc3)c2C#N)cc(OC)c1OC | 105% | 100% | 70% | 61% | 90.6% | 31.9% | 8.27% (active) | 74.1% | 73.5% | 
N/C(=N\C(N)=N\c1nc2ccccc2s1)c1ccncc1Cl | 39.4% | 11.6% | 49% | 61.1% | 104% | 41.8% | 35.7% |  | 19.8% | 
COc1ccc(-c2nc3cccc(O)c3c(=O)n2Cc2ccccc2)cc1COc1ccc(NC(C)=O)cc1 | 27.5% [3 µM] | 44.5% [3 µM] | 49.3% [3 µM] | 64.2% [3 µM] | 83% [3 µM] | 67.2% [3 µM] | 63.8% [3 µM] | 51.1% [3 µM] | 66.9% [3 µM] | 
NC(=O)c1cccc(-n2ccc3cc(NC(=O)Nc4ccc(N5CCOCC5)c(C(F)(F)F)c4)ccc32)n1 | -23.5% (active) | -30.7% (active) | 11.6% | 28% | 3.71% (active) | 19.8% | -21.8% (active) | 15.9% | 7.68% (active) | 
COc1c(N2CC3CCCNC3C2)c(F)cc2c(=O)c(C(=O)N/N=C/c3ccc(F)cc3)cn(C3CC3)c12 (stereo not drawn) | -24.6% (active) | 60.2% | 91.7% | 95.6% | 90.5% | 110% | 94.4% | 89.4% | 92.9% | 
O=C(CN1CCN(c2cc(=O)n(-c3ccccc3)c3ccccc23)CC1)Nc1ccc(F)cc1 | 76.4% | 61.5% | 71.2% | 101% | 22.7% | 78.6% | 88.7% | 64.3% | 71.8% | 
Cc1ccc(-n2cc(/C=N/NC(=O)c3nc(N)n[nH]3)c(-c3ccc(S(C)(=O)=O)cc3)n2)cc1 | 79.3% | 100% | 100% |  | 101% | 104% | 108% | 100% | 95.7% | 98.4%
CCO/C=N/C1=C(C#N)C(c2ccc(OC)cc2)c2sc3c(CC)cccc3c2O1 (stereo not drawn) | 20.1% | 12.7% | 42.9% |  | 65% | 66.6% | 18.2% | 10.3% | -28.8% (active) | 38.4%
Cc1cc(C)c2sc(=O)n(Cc3nnc(SCCC(=O)O)o3)c2n1 | 79.2% | 99.8% | 104% |  | 108% | 105% | 103% | 102% |  | 102%
CCCn1cnc2c(c1=N)C(c1ccc(OC)cc1)c1sc3c(CC)cccc3c1O2 (stereo not drawn) | 8.89% (active) | -8.82% (active) | 26.9% |  | 71.8% | 42.3% | 18.3% | 7.77% (active) | 6% (active) | 31.9%
COc1cc(-c2nc3sccn3c2-c2ccnc(S(C)(=O)=O)n2)ccc1F | 86.3% | 91.9% | 98.3% |  | 98.2% | 113% | 101% | 95.7% |  | 98.1%
CNC(=O)c1cc(-c2ccc(NS(=O)(=O)c3ccc(C)cc3)cc2)nc2cccnc12 | 113% | 110% | 99.5% |  | 99.5% | 107% | 104% | 100% |  | 97.4%
NC(N)=Nc1ccc(Oc2cccc(Oc3ccc(Cl)c(C(F)(F)F)c3)c2)cn1 | -58.9% (active) | -49.5% (active) | -50.8% (active) |  | -76.8% (active) | 75.8% | 79.8% | -6.8% (active) | -95% (active) | -81.7% (active)
CC(=O)Nc1cccc(Nc2nc(N[C@@H](C)c3ccccc3)c3ccccc3n2)c1 | -43.4% (active) | -30.9% (active) | 39% |  | 17.5% | 53.6% | 1.68% (active) | -0.0139% (active) | 13% | 18.4%
O=C(Nc1nonc1-c1ccccc1)c1ccc(C(F)(F)F)cc1 | 85.6% | 74.2% | 86.6% |  | 91.2% | 112% | 101% | 85.2% |  | 96.4%
C=C(C=O)[C@@H]1CC[C@]2(COC(C)=O)CC[C@]3(C)C(CC[C@@H]4[C@@]5(C)CC[C@H](OC(C)=O)C(C)(C)[C@@H]5CC[C@]43C)[C@@H]12 (stereo partly drawn) | -25.8% (active) | -18.4% (active) | 15.3% |  | 16.2% | 50.3% | -11.6% (active) | 1.48% (active) | -71.6% (active) | -32.8% (active)
COc1ccc([C@H]2c3[nH]c4ccccc4c3C[C@H]3C(=O)N(C4CCN(Cc5c(Cl)cccc5Cl)CC4)CC(=O)N23)c(OC)c1 | 85% | 89.9% | 97.5% |  | 97.2% | 117% | 88.4% | 90.5% | 103% | 78.9%
Cc1cc(C)n(C(=O)c2sc(=S)n(-c3ccccc3)c2N=Nc2c(N)n[nH]c2N)n1 | 86.4% | 108% | 101% |  | 115% | 109% | 113% | 115% | 119% | 99.8%
